JMJD2A Tudor inh: qHTS Assay for Inhibitors of JMJD2A-Tudor Domain; Lysine-specific demethylase 4A (Homo sapiens), O75164; AlphaScreen JMJD2A-Tudor / H3K4me3 peptide binding; Potency, µM (series often up to 114 µM), without a hit: top-dose activity change, negative = inhibition, hits mostly inhibitors; 4.4% of 390,000 active; AID 504339, 2011; note: % is set by controls: 0 for no effect and ±100 for the full control effect; nearly all actives have a fitted effect of over 50% in size
Target sequence (O75164 whole entry, looked up, the tested form may be a part): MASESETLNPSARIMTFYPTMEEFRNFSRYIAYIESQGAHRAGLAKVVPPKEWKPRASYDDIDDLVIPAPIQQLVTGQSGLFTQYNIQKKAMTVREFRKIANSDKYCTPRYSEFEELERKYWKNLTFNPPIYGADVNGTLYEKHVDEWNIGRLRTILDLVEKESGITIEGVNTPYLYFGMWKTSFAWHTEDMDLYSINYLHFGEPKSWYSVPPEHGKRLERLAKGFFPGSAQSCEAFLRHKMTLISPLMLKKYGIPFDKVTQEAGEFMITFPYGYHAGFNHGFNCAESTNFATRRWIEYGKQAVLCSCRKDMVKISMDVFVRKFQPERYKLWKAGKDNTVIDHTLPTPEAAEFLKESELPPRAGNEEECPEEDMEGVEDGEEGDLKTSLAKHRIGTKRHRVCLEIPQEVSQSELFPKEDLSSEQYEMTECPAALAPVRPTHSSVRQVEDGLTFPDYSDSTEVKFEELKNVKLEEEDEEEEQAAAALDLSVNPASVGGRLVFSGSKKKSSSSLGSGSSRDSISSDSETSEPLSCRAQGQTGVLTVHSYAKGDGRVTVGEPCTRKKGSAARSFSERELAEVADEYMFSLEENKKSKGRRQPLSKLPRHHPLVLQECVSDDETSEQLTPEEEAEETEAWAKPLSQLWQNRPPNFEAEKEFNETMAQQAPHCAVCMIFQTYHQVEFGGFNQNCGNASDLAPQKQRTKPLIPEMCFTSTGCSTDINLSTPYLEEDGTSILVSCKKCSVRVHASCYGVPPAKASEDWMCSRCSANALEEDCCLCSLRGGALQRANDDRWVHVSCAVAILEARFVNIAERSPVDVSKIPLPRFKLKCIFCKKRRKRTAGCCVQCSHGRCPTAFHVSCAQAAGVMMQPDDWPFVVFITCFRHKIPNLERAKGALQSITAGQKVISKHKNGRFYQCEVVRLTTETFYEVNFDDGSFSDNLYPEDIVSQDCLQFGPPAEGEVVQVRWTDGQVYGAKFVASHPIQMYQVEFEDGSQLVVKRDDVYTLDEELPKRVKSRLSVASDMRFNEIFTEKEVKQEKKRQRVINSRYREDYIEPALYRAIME
Sfp inh: qHTS Assay for Inhibitors of Bacillus subtilis Sfp phosphopantetheinyl transferase (PPTase). Biochemical Sfp PPTase activity, qHTS. Potency, µM, for the others: largest response in the series, negative = inhibition, usual class: inhibitors. 3.5% of 310,000 active. AID 1490, 2009;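 note: the enzyme is Sfp with the accession as filed and its product quenches rhodamine fluorescence; 0% = enzyme reaction without inhibitor and -100% = no enzyme wells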
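After 15 min at room temperature with compound, 15 nM Sfp received 5 uM rhodamine-CoA plus 12.5 uM BHQ-2-ybbR (50 mM Hepes pH 7.6, 10 mM MgCl2). Rate came from the fluorescence difference over 30 min, ex 525/em 598 nm.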
HP1b binding inh: HTS for Inhibitors of HP1-beta Chromodomain Interactions with Methylated Histone Tails | Chromobox protein homolog 1 (Homo sapiens), P83916 | AlphaScreen HP1-beta / biotin-H3K9me3 peptide binding | Potency, µM (titrated, usually from 114 µM), for the others: at the highest dose activity change, negative = inhibition, most hits filed as inhibitors | 0.56% of 390,000 active; note: nearly all actives have a fitted effect of over 70% in size
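HP1-beta protein (50 nM final) preincubated 30 min at room temperature with biotinylated H3(1-18)K9me3 peptide (50 nM) in PBS pH 7.4, 0.01% Tween-20, then compound added for 30 min. AlphaScreen streptavidin donor/nickel chelate acceptor beads (10 ug/mL final), 30 min dark, luminescence read.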
BAZ2B inh: qHTS Assay for Inhibitors of BAZ2B. AlphaScreen BAZ2B-H3K14Ac peptide displacement. Potency, µM (series often up to 114 µM), without a hit: top-dose activity change, negative = inhibition, usual class: inhibitors. Bromodomain adjacent to zinc finger domain protein 2B (Homo sapiens), Q9UIF8. 4.4% of 360,000 active; note: % is set by controls: 0 for no effect and ±100 for the full control effect; nearly all actives have a fitted effect of over 60% in size
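BAZ2B 50 nM plus b-H3(5-23)K14Ac 50 nM, PBS pH 7.4/0.01% Tween-20, 30 min RT; compound added (max 110 uM), 30 min RT; streptavidin donor/Ni-chelate acceptor beads 10 ug/mL final, 20 min dark; AlphaScreen read.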
G9a block: qHTS Assay for Inhibitors of Histone Lysine Methyltransferase G9a; Histone-lysine N-methyltransferase EHMT2 (Homo sapiens), Q96KQ7; G9a H3K9 monomethylation, AlphaScreen, 2 h; Potency, µM (doses to about 102 µM), without a hit: at the top dose activity, negative = inhibition, usual class: inhibitors; 8.8% of 350,000 active; AID 504332, 2011; note: % is set by controls: 0 for no effect and ±100 for the full control effect; nearly all actives have a fitted effect of over 75% in size
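Using a bead-based AlphaScreen, monomethylated H3K9 product from 2 h room-temperature reactions (G9a 20 nM, peptide 500 nM, SAM 20 uM) was detected with 0.5 ug/mL rabbit anti-H3K9me1 antibody.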
* = called active by the depositor; ? = inconclusive; . = no result given; [ ] = remark or other dose. Shown are actives, neighbours in structure and some others; about 12% of the full set was active somewhere. Calls come from the whole dose curve; as a rule, active = well fitted curve in the direction sought with a large enough effect; inconclusive = small, poorly fitted or top-dose-only effect, or another doubt; inactive = no such curve, though single readings can be large; an effect the other way counts as inactive or inconclusive. Potency is the fitted concentration of half-maximal effect.

SMILES	JMJD2A Tudor inh	Sfp inh	HP1b binding inh	BAZ2B inh	G9a block
CCCCC(=O)Nc1ccc(C(=O)NNC(=O)c2ccc(C)c(Br)c2)cc1	56µM*	9%	-10%	-35%	?
CC(/C=C/c1ccco1)=N\NC(=O)c1cccc(Cl)c1	-31%	?	-16%	6%	5%[59 µM]
COc1ccc(CCNCC(O)COc2c(C)cccc2C)cc1OC (stereo not given)	?	-13%	?	50µM*	-5%
C=C(C)C(=O)/C=C/c1ccc(C(F)(F)F)cc1	.	3%	.	.	.
Cn1cccc1C(=O)NC(=O)CSc1cccc[n+]1[O-]	-10%	?	13%	-37%	28µM*
Cc1ccc(C2=NN(CC(=O)NCCCN(CC(C)C)CC(C)C)C(=O)CC2)cc1	-17%	.	8%	0%	11%[59 µM]
CCc1ccc2[nH]c(=O)c(CN(Cc3cccnc3)Cc3nnnn3Cc3ccccc3)cc2c1	-21%[57.1 µM]	.	13%[57 µM]	.	.
Cc1ccc(-c2csc(Nc3ccccn3)n2)cc1	-22%	-7%	21%	?	?
COc1ccc(N2C(=O)/C(=C/c3ccc([N+](=O)[O-])cc3)C=C2c2ccccc2)cc1	2.8µM*	8%	3.2µM*	2.2µM*	.
Cc1c(NC(=O)COC(=O)c2cc(-c3ccc(-c4ccccc4)cc3)nc3ccccc23)c(=O)n(-c2ccccc2)n1C	-12%	50µM*	34%	-2%	1%[59 µM]
Cc1c(C=O)c2ccccn2c1C(=O)c1cccs1	-1%	?	33%	-26%	50µM*
N#C[C@H]1C(O)C(O)c2ccccc2N1C(=O)c1ccccc1 (stereo not given in full)	-6%	.	40%	.	.
O=C(CSc1nc2c([nH]c3ccccc32)c(=O)n1-c1ccccc1)N1CCCc2ccccc21	-6%	.	11%[57 µM]	1%	3%[59 µM]
Cc1cc2oc(=O)cc(CN3CCCCC3)c2cc1C	-3%	1%	23%	8%	-5%
C=CCn1c(CNC(=O)c2cccs2)n[nH]c1=S	?	-18%	15%	22%	25µM*
CC1=Nn2c(nnc2C2CCCCC2)SC1	-8%	79µM*	2%	-15%	-49%[59 µM]
Cc1ccc(-c2csc(NC(=O)N3CCOCC3)n2)cc1	-28%	9%	-10%	-17%	8%
Cc1cnn(CCC(=O)NNC(=S)Nc2ccccc2)c1	-1%	-9%	37%	-2%	-3%[59 µM]
O=C(NNC(=S)Nc1cccc(C(F)(F)F)c1)c1ccccc1Cl	-28%	-3%	-13%	-17%	3.2µM*
COc1cccc(-c2sc3ccccc3c2-c2ccc(OCCN(C)C)cc2)c1	45µM*	.	?	.	.
COc1cc(C2CC(=O)Oc3ccc(O)cc32)cc(OC)c1OC (stereo not given)	.	50µM*	.	.	16µM*
Cn1c2c(c(=O)n(C)c1=O)C(c1ccccc1[N+](=O)[O-])CC(=O)N2 (stereo not given)	-2%	.	22%	0%	-20%[59 µM]
O=C(CCc1nc2ccccc2c(=O)[nH]1)Nc1ccc(F)c([N+](=O)[O-])c1	-20%	-23%	16%	-25%	40µM*
COc1ccc(/C=N/n2cnc3c(sc(=S)n3-c3ccccc3)c2=O)cc1	-13%	8%	62%	8%	48%
NC(=O)CSc1nnnn1-c1cccc(O)c1	-9%	.	35%	-3%	-1%[59 µM]
SMILES	JMJD2A Tudor inh	Sfp inh	HP1b binding inh	BAZ2B inh	G9a block
COc1ccc(-c2cn3cccnc3n2)cc1NC(=O)c1c(F)cccc1F	-2%	.	27%[57 µM]	3%	-4%[59 µM]
Cc1ccc(NC2c3ncccc3C(=O)N2Cc2ccc(F)cc2)cc1 (stereo not given)	-22%	10%	15%	-36%	?
Cc1c(Cc2c(C)n(C)n(-c3ccccc3)c2=O)c(=O)n(-c2ccccc2)n1C	19%[57.1 µM]	-5%	46%	4%	-5%
Cc1cc(=O)n2[nH]c(-c3ccsc3-n3c(C)ccc3C)cc2n1	-8%[11.4 µM]	45µM*	9%	45µM*	.
COc1cc2c(cc1OC)C1O[C@](CCCCN3C(=O)c4ccccc4C3=O)(C2)Oc2cc(C)n(Cc3ccccc3)c(=O)c21	.	-6%	.	?	.
O=C1CCc2cc(S(=O)(=O)Nc3cccc4ccccc34)ccc2N1	-25%	.	.	.	.
Cc1cc(C(=O)CSC(C)c2nc3ccccc3c(=O)[nH]2)c(C)n1C (stereo not given)	-25%	-26%	11%	-37%	50µM*
CCN(CC)CCNC(=O)c1ccc2c(c1NCCO)C(=O)c1ccccc1C2=O	?	-13%	?	40µM*	40µM*
O=C(CSc1ccc2nnc(-c3ccccn3)n2n1)Nc1nccs1	32µM*	13%	53%	.	-6%
COc1ccccc1Nc1nc(NCc2ccco2)c2ccccc2n1	-31%	-29%	11%	?	50µM*
CCCN1C(=O)c2ccc(C(=O)NCc3ccco3)cc2C1=O	-6%	45µM*	3%	-5%	-43%[12.7 µM]
COc1ccc(N2CCN(CCC(O)c3ccc4ccccc4c3)CC2)cc1 (stereo not given)	50µM*	-12%	?	22%	40µM*
CC1CCC(C(C)C)[C@H](OC(=O)c2ccccc2)C1 (stereo not given in full)	.	13%	.	.	.
COc1ccc(OCCN(C)Cc2c(O)ccc3ccccc23)cc1	?	-8%	-8%	-1%	7.1µM*
Cc1ccc(Cl)cc1NS(=O)(=O)c1cc2c(cc1Cl)CCC(=O)N2	-18%	.	.	.	.
COc1ccc(N2C(=O)[C@@H]3[C@H](C2=O)[C@H]2C=CC=NN2[C@@H]3C(=O)Nc2ccc(Cl)cc2)cc1	?	35µM*	-6%	-33%	7.1µM*
CC(=O)/C(CN1CCCCC1)=N\O	-8%	-10%	20%	8%	-6%[59 µM]
Cc1ccc2cc(C(c3nnnn3C(C)(C)C)N3CCCCCC3)c(=O)[nH]c2c1 (stereo not given)	-13%	?	23%	-25%	7.9µM*
O=C1c2ccccc2C(=O)N1CCOc1ccccc1Br	54%	1%	106%	25%	116%
O=C(O)Cc1sc(Nc2ccccc2Cl)nc1-c1ccccc1	-19%	.	11%	-22%	-4%[59 µM]
CCN(CC)CCCNc1ncnc2c1cnn2-c1ccc(C)c(C)c1	-6%	.	24%	0%	-6%[59 µM]

Screening data (PubChem BioAssay)
